Screening data: PubChem BioAssay, National Center for Advancing Translational Sciences (NCATS)
Hits are enriched below; roughly 19% of the tested compounds scored in any of these assays.
IL-1B inflam inh: inflammasome signaling inhibition, IL-1 beta readout. THP-1 LPS/ATP IL-1B secretion, AlphaLISA, 16 h; hits give low values. activity change, % at 57.5 µM. hit rate 4.7% among 360,000. AID 743279; in the data active means activity change below about -50%; inconclusive means mostly about -30% to -49%
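THP-1 cells pretreated 1 hr with compounds (up to 57.5 uM final), then stimulated with LPS (250 ng/mL final) plus ATP (1.25 mM final); secreted IL-1B measured by AlphaLISA after 16 hr, decreased signal indicating inhibition.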
HT1080-NT tox: kills 2HG-producing HT-1080-NT fibrosarcoma cells | HT-1080-NT fibrosarcoma viability, CellTiter-Glo ATP luminescence, 48 h | Potency, µM (highest dose often 46.1 µM), for the others: top-dose activity, negative = less viability, usual class: cytotoxic | hit rate 1.6% among 360,000;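 further: NT is the 2HG producing partner of a matched IDH1 knockdown line; potency means the concentration at half of the fitted maximal effect; 0% = DMSO-treated cells and -100% = media-only wells without cells; nearly all actives have a fitted effect of over 55% in size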
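Read-out is CellTiter-Glo luminescence after 10 minutes at room temperature, following 48 hours' compound treatment of HT-1080-NT cells (750 cells/well, RPMI, 5% FBS, 37 degrees C).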
HT1080 IDH1KD tx: toxicity to HT-1080 IDH1 knockdown cells (counter line); hit rate 2% among 360,000; AID 686971; HT-1080 IDH1 knockdown viability, ATP luminescence, 48 h; Potency, µM (highest dose often 46.1 µM), for the others: at the highest dose activity, negative = toxicity, usual class: cytotoxic;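 further: potency means the concentration at half of the fitted maximal effect; 0% = DMSO wells and -100% = cell-free medium wells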
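Viability of IDH1-knockdown HT-1080 fibrosarcoma cells was assessed by CellTiter-Glo after 48 h at 37 °C with titrated compound; concentration-effect curves were classified by fit quality and response size.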
TDP1 cell CPT: DT40-hTDP1 cell growth loss with CPT | hit rate 12% among 420,000 | Potency, µM (titrated, usually from 46.2 µM), for the others: top-dose activity change, negative = growth inhibition, usual class: inhibitors | chicken DT40 Tdp1-/-;hTDP1 cells + 20 nM CPT, ATP luminescence, 48 h; further: potency means the concentration at half of the fitted maximal effect; nearly all actives have a fitted effect of over 55% in size
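Cell growth measured by CellTiter-Glo luminescence after a minimum 48 h, 37 C compound exposure with 20 nM CPT in Tdp1-knockout DT40 cells stably expressing hTDP1, seeded 400/well; qHTS titration format.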
DT40 TDP1 no CPT: qHTS for Inhibitors of human tyrosyl-DNA phosphodiesterase 1 (TDP1): qHTS in cells in absence of CPT; DT40 Tdp1-/- hTDP1 cells, no CPT, ATP luminescence, 48 h; Potency, µM (series often up to 46.2 µM), without a hit: at the highest dose activity change, negative = growth inhibition, usual class: inhibitors; hit rate 15% among 420,000; further: potency means the concentration at half of the fitted maximal effect; nearly all actives have a fitted effect of over 55% in size
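Chicken DT40 Tdp1-/- cells stably complemented with human TDP1 were seeded at 400 cells/well with DMSO in place of 20 nM camptothecin. After compound pinning, cells grew at least 48 hr at 37 °C; viability read by CellTiter-Glo luminescence.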
Numbers without * were called inactive; [ ] = remark or other dose. Unless noted, the call rests on the fitted dose curve; in most records, active means well fitted curve in the direction sought with a large enough effect; inconclusive means small, poorly fitted or top-dose-only effect, or another doubt; inactive means no such curve, though single readings can be large; an effect the other way counts as inactive or inconclusive. Unless noted, on the % scale 0 is the no-effect control and ±100 the full control effect.

Screening O=C(CN1CCOCC1)Nc1nc(-c2ccccc2)cs1 returned IL-1B inflam inh -6, HT1080-NT tox 1%, HT1080 IDH1KD tx 1%, TDP1 cell CPT -11% and DT40 TDP1 no CPT inconclusive.
Screening Cc1ccc(-n2ncc(C(=O)NCCN3CCOCC3)c2C2CCN(C(=O)OC(C)(C)C)CC2)c(C)c1 returned TDP1 cell CPT 0% and DT40 TDP1 no CPT inconclusive.
Screening CCOC(=O)CCn1c(=O)c2c(nc(Br)n2Cc2ccccc2)n(C)c1=O returned IL-1B inflam inh 12, HT1080-NT tox -3%, HT1080 IDH1KD tx -1%, TDP1 cell CPT -15% and DT40 TDP1 no CPT -51%.
Screening COc1ccccc1-c1nnc(NC(=O)CCS(=O)(=O)c2ccccc2)o1 returned IL-1B inflam inh -81*, HT1080-NT tox inconclusive, HT1080 IDH1KD tx -19%, TDP1 cell CPT 23µM* and DT40 TDP1 no CPT 18µM*.
Screening NS(=O)(=O)c1cccc(NC(=O)CN2CCC(Cc3ccccc3)CC2)c1 returned IL-1B inflam inh 23, HT1080-NT tox -14%, HT1080 IDH1KD tx -22%, TDP1 cell CPT 5% and DT40 TDP1 no CPT -26%.
For O=C(OC1Cn2c(=O)ccc(=O)n2C1)c1ccccc1 the results were IL-1B inflam inh -13, HT1080-NT tox 13%, HT1080 IDH1KD tx 12%, TDP1 cell CPT -29% and DT40 TDP1 no CPT -3%.
COc1cc(Nc2ncc3c(n2)CCN(Cc2ccc(OC(C)C)c(OC)c2)C3)cc(OC)c1 was read as TDP1 cell CPT 16µM* and DT40 TDP1 no CPT 13µM*.
Screening N#CC1=C2SCC(O)(c3ccccc3)N2C(=O)CC1c1ccccc1 (configuration not stated) returned IL-1B inflam inh -11, HT1080-NT tox 1.3µM*, HT1080 IDH1KD tx inconclusive, TDP1 cell CPT 1.3µM* and DT40 TDP1 no CPT 1.6µM*.
Screening O=C(Nc1ccc(N2CCN(C(=O)c3ccccc3)CC2)c(Cl)c1)c1ccco1 returned IL-1B inflam inh -79*, HT1080-NT tox -20%, HT1080 IDH1KD tx inconclusive, TDP1 cell CPT 16µM* and DT40 TDP1 no CPT 13µM*.
For CCOC(=O)C1CCN(CC(=O)Nc2ccc(S(=O)(=O)N3CCC(C)CC3)cc2)CC1 the results were IL-1B inflam inh 18, HT1080-NT tox 0%, HT1080 IDH1KD tx 0%, TDP1 cell CPT inconclusive and DT40 TDP1 no CPT 21µM*.
`Cc1ccccc1C(=O)Nc1ccccc1C(=O)OCc1cc(=O)n2ccsc2n1` gave TDP1 cell CPT -1% and DT40 TDP1 no CPT -12%.
Screening Cc1csc(NC(=O)CCc2c(C)nc3cc(-c4cccc(F)c4)nn3c2C)n1 returned IL-1B inflam inh 0, HT1080-NT tox -16%, HT1080 IDH1KD tx -5%, TDP1 cell CPT 16µM* and DT40 TDP1 no CPT 21µM*.
`CCOc1ccccc1OCCCC(=O)N1CCN(S(=O)(=O)c2ccc(C)cc2C)CC1` gave IL-1B inflam inh 0, HT1080-NT tox -6%, HT1080 IDH1KD tx -25%, TDP1 cell CPT 21µM* and DT40 TDP1 no CPT -57%.
Cc1nn2c(NCCOCCO)c3c(nc2c1-c1ccccc1)CCCC3 was read as IL-1B inflam inh inconclusive, HT1080-NT tox -10%, HT1080 IDH1KD tx -1%, TDP1 cell CPT -13% and DT40 TDP1 no CPT inconclusive.
For Cc1noc2ncnc(SCc3ccc(C(F)(F)F)cc3)c12 the results were IL-1B inflam inh inconclusive, HT1080-NT tox 0%, HT1080 IDH1KD tx -13%, TDP1 cell CPT inconclusive and DT40 TDP1 no CPT 16µM*.
Screening CC(C)(O)C#Cc1ccc(CN2CCc3nnc(CNC(=O)c4cccc(F)c4)n3CC2)cc1 returned TDP1 cell CPT 8% and DT40 TDP1 no CPT -27%.
`c1ccc2c(c1)ncn2Cc1nnc2sc(-c3ccc4c(c3)OCO4)nn12` gave IL-1B inflam inh 34, HT1080-NT tox -8%, HT1080 IDH1KD tx -15%, TDP1 cell CPT inconclusive and DT40 TDP1 no CPT 15µM*.
For COc1cc2c(cc1OC)CN(CC(=O)Nc1ccc(Cl)cc1Cl)CC2 the results were IL-1B inflam inh 12, HT1080-NT tox -12%, HT1080 IDH1KD tx -9%, TDP1 cell CPT 21µM* and DT40 TDP1 no CPT 21µM*.
For CCOC(=O)C1CCN(C(c2ccccn2)c2c(C)[nH]c3ccccc23)CC1 (configuration not stated) the results were IL-1B inflam inh -110*, HT1080-NT tox inconclusive, HT1080 IDH1KD tx inconclusive, TDP1 cell CPT 16µM* and DT40 TDP1 no CPT 16µM*.
Cc1ccc(N2C(=O)c3ccccc3NC2(C(=O)O)c2ccccc2)cc1Cl (configuration not stated) was read as IL-1B inflam inh 2, HT1080-NT tox 0%, HT1080 IDH1KD tx inconclusive, TDP1 cell CPT -2% and DT40 TDP1 no CPT 10%.
Screening COc1ccc(Br)cc1C(=O)N/N=C/c1ccc2c(c1)n(C)c(=O)n2C returned IL-1B inflam inh 1, HT1080-NT tox -1%, HT1080 IDH1KD tx -11%, TDP1 cell CPT 24% and DT40 TDP1 no CPT 5%.
`Cc1ccc(-c2nc3cccnc3o2)cc1NC(=O)COc1ccc(C(C)(C)C)cc1` gave IL-1B inflam inh -9, HT1080-NT tox inconclusive, HT1080 IDH1KD tx inconclusive, TDP1 cell CPT 15µM* and DT40 TDP1 no CPT 9.2µM*.
`O=C1/C(=C/c2ccccn2)SC(=S)N1N1CCOCC1` gave IL-1B inflam inh 15, HT1080-NT tox 23%, HT1080 IDH1KD tx 14%, TDP1 cell CPT -7% and DT40 TDP1 no CPT -21%.
Screening O=C(Nc1ccc(Nc2ccccc2)cc1)C(Cl)Cl returned IL-1B inflam inh -89*, HT1080-NT tox 2%, HT1080 IDH1KD tx -15%, TDP1 cell CPT 1.2µM* and DT40 TDP1 no CPT 1.8µM*.
For Cc1ccc(-n2ncc3c(NCCCc4ccccc4)ncnc32)cc1 the results were TDP1 cell CPT -29% and DT40 TDP1 no CPT -28%.
O=C1c2ccccc2NC(c2ccccc2OCc2ccccc2)N1Cc1ccco1 (configuration not stated) was read as TDP1 cell CPT 11µM* and DT40 TDP1 no CPT 10µM*.
Cc1ccc(-c2cc(-c3ccco3)c3c(N)c(C(=O)NN)oc3n2)cc1 was read as IL-1B inflam inh 0, HT1080-NT tox -3%, HT1080 IDH1KD tx inconclusive, TDP1 cell CPT inconclusive and DT40 TDP1 no CPT inconclusive.
Screening O=C1CC(NCc2ccc(F)cc2)C(=O)N1c1ccccc1 (configuration not stated) returned IL-1B inflam inh -11, HT1080-NT tox 7%, HT1080 IDH1KD tx 3%, TDP1 cell CPT -10% and DT40 TDP1 no CPT 0%.
For Cc1cc(NC(=O)c2ccc(C)c(C)c2)no1 the results were IL-1B inflam inh 2, HT1080-NT tox 25%, HT1080 IDH1KD tx 15%, TDP1 cell CPT 0% and DT40 TDP1 no CPT -18%.
